Data on twelve molecules can be found in PubChem BioAssay.

Experiment [1] in a line: liver-stage malaria parasite load reduction – cell-based, known kinase inhibitor set, luminescence, hepatoma host viability (AID 624392).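 Further: infected cells incubated roughly two days before readout.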 Conditions: Plasmodium liver stage in hepatoma cells, luciferase luminescence, concentration not given here; liver cell % of control: measured here: host liver cell viability; parasite % of control: stronger effect = lower value.
Experiment [2] in a line: altered dexamethasone sensitivity, NF-kB reporter, cell-based, luciferase, IL-1B stimulus (AID 624486).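 On percent of negative control (+Dex): 100% = mean signal of vehicle control wells on the plate.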 Conditions: IL-1B + dexamethasone, luminescence; percent of negative control (+Dex): actives lie on both sides, concentration not given here; z-score: measured here: IL-1B alone, no Dex.
Experiment [3] in a line: C. elegans survival during P. aeruginosa infection – whole organism (AID 651566).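 Further: tested at 14 µM; sign flipped so higher z means a lower ratio.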 Conditions: C. elegans killed by P. aeruginosa, survival ratio.
Experiment [4] in a line: pro-inflammatory signaling induction in mouse macrophages – cell-based, murine, luminescence (AID 652131). Conditions: murine macrophage pro-inflammatory reporter, stronger effect = higher value.
The target of experiment [5] is Cellular tumor antigen p53 (Homo sapiens) (UniProt P04637). The experiment is described as follows: GFP-p53 level modulators in HPV16+ cells – imaging, known kinase inhibitor set, EGFP/DsRed ratio (AID 1053116).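 Further: cells exposed to compounds for 24 h at 37 °C before reading.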 Conditions: GFP-p53 stability, stronger effect = higher value; EGFP object count: measured here: GFP-p53 positive objects count.
Cellular tumor antigen p53 (Homo sapiens), sequence (P04637 whole entry, looked up): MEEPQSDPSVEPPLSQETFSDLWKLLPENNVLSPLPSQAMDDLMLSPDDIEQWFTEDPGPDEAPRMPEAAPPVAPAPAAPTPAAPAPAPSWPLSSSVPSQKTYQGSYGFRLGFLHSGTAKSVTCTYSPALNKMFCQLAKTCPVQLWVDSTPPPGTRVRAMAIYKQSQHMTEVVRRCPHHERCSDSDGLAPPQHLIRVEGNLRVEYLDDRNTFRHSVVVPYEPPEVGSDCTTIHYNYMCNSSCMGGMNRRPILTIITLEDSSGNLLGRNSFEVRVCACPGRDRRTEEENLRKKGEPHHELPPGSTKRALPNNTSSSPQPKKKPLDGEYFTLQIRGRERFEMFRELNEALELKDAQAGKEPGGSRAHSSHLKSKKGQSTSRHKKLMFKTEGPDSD
Experiment [6] in a line: inducers of IRF3 signaling, differentiated THP-1 – cell-based, PMA-stimulated THP-1, luminescence (AID 1053176). Conditions: PMA-differentiated THP-1, IRF3 reporter luminescence; stronger effect = higher value.
Experiment [7] in a line: MELAS cybrid and Rieske KO viability enhancers – cell-based, MELAS cybrids, Rieske KO mouse fibroblasts, CellTiter-Glo, primary screen (AID 1508586;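 active means mean z-score across replicates of 1.96 or higher in either the MELAS or the Rieske mutant cell line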;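 further: z relative to plate mean and SD of compound and empty wells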). Conditions: low glucose.
Where [8] appears, read: MELAS cybrid survival, CellTiter-Glo 48 h, stronger effect = higher value.
Where [9] appears, read: Rieske KO mouse fibroblast survival, CellTiter-Glo 72 h.

Structures are written as SMILES. Several values for one entry are separate records, joined by “and”; a condition that tells them apart may be missing. Identical values can stand only once. A structure can be active in one record and inactive in another. Activity calls are given as the source filed them. Unless noted, how the calls were made is not given here.

In experiment [1], `CCn1c(-c2nonc2N)nc2c(C#CC(C)(C)O)nc(O[C@@H](CN)c3ccccc3)cc21` showed a liver cell % of control of 49.4%. Further, the parasite % of control in experiment [1] is 14.1% (inactive). Also, in experiment [2], the percent of negative control (+Dex) was 132% (inactive). For the same molecule, the z-score in experiment [2] was 3.44; in experiment [3], 0.92 (inactive); in experiment [4], 1 (inactive); in experiment [7] (setting [8]) it was 1.1; in experiment [7] (setting [9]), 4. For the same molecule, the EGFP object count in experiment [5] was found to be 10.5. The EGFP/DsRed ratio in experiment [5] was 0.166 (inactive). The fraction signal in experiment [6] was 0.0005 (inactive).
The molecule `O/N=C1/CCc2cc(-c3nc(C4CCNCC4)[nH]c3-c3ccncc3)ccc21` yielded a liver cell % of control in experiment [1] of 105%. The parasite % of control in experiment [1] was 174% (inactive). Also, the percent of negative control (+Dex) in experiment [2] was 128% (inactive). In addition, the z-score in experiment [2] was 0.995; in experiment [3] it was 0.24 (inactive); in experiment [4], 3.12 (inactive); in experiment [7] (setting [8]), -1.26 (inactive); in experiment [7] (setting [9]) it was -0.635. Further, the EGFP object count in experiment [5] was determined as 1. The EGFP/DsRed ratio in experiment [5] was 0.00487 (inactive). Moreover, in experiment [6], the fraction signal was 0.001 (inactive).
Molecule `COc1cccc(-n2ncc3c(N/N=C/c4ccncc4)ncnc32)c1` came in with a liver cell % of control in experiment [1] of 106%. Further, the parasite % of control in experiment [1] was 21.2% (inactive). The percent of negative control (+Dex) in experiment [2] was 156% (active). Also, the z-score is 0.175 in experiment [2]; 0.485 (inactive) in experiment [3]; 0.337 (inactive) in experiment [4]; -0.213 (inactive) in experiment [7] (setting [8]); 0.531 in experiment [7] (setting [9]). The EGFP object count in experiment [5] stood at 14. Moreover, the EGFP/DsRed ratio in experiment [5] was 0.38 (inactive). For the same molecule, the fraction signal in experiment [6] is 0.0245 (inactive).
`OCc1ccc(-c2nc(-c3ccc4c(c3)OCO4)c(-c3ccccn3)[nH]2)cc1`: the liver cell % of control in experiment [1] turned out to be 108%. Besides, the parasite % of control in experiment [1] was 115% (inactive). Besides, the percent of negative control (+Dex) in experiment [2] is 106% (inactive). Also, the z-score in experiment [2] was -0.455; in experiment [3], -0.12 (inactive); in experiment [4] it was 1.4 (inactive); in experiment [7] (setting [8]), -0.819 (inactive); in experiment [7] (setting [9]), -0.0179. The EGFP object count in experiment [5] came to 3.5. The EGFP/DsRed ratio in experiment [5] was 0.0782 (inactive). For the same molecule, the fraction signal in experiment [6] was 0.0015 (inactive).
In turn, `COC(=O)Nc1nc2ccc(Oc3cccc(NC(=O)Nc4cc(C(F)(F)F)ccc4F)c3)cc2[nH]1` yielded a liver cell % of control in experiment [1] of 103%. The parasite % of control in experiment [1] is 148% (inactive). Moreover, the percent of negative control (+Dex) in experiment [2] was 104% (inactive). Further, the z-score is 2.25 in experiment [2]; 1.03 (inactive) in experiment [3]; 4.52 (inactive) in experiment [4]; -0.76 (inactive) in experiment [7] (setting [8]); 0.691 in experiment [7] (setting [9]). Besides, in experiment [5], the EGFP object count is 4. Besides, the EGFP/DsRed ratio in experiment [5] is 0.18 (inactive). Further, the fraction signal in experiment [6] was -0.0045 (inactive).
In turn, `NS(=O)(=O)c1cccc(NC2CC(c3ccc(F)cc3)NN2)c1` (configuration not stated) gave a liver cell % of control in experiment [1] of 86.1%. In addition, the parasite % of control in experiment [1] is 117% (inactive). In experiment [2], the percent of negative control (+Dex) was 92.5% (inactive). Also, the z-score was 0.55 in experiment [2]; 0.39 (inactive) in experiment [3]; 4.5 (inactive) in experiment [4]; 1.38 (inactive) in experiment [7] (setting [8]); -0.322 in experiment [7] (setting [9]). The EGFP object count in experiment [5] amounted to 7.5. Besides, the EGFP/DsRed ratio in experiment [5] was 0.474 (inactive). For the same molecule, in experiment [6], the fraction signal is -0.0055 (inactive).
As to `NS(=O)(=O)c1ccc(N=Nc2c(O)[nH]c3ccc(C(=O)NCCc4cnc[nH]4)cc23)cc1`, the liver cell % of control in experiment [1] turned out to be 82.2%. Further, the parasite % of control in experiment [1] is 110% (inactive). In addition, in experiment [2], the percent of negative control (+Dex) was 85.5% (inactive). Moreover, the z-score in experiment [2] was -0.045; in experiment [3], -1.15 (inactive); in experiment [4] it was -0.108 (inactive); in experiment [7] (setting [8]) it was 0.0573 (inactive); in experiment [7] (setting [9]) it was -0.291. Further, the EGFP object count in experiment [5] is 7.5. Besides, the EGFP/DsRed ratio in experiment [5] is 0.141 (inactive). The fraction signal in experiment [6] is -0.0145 (inactive).
On to `CS(=O)(=O)Nc1ccc(-c2ccc3c(NC(=O)C4CC4)n[nH]c3c2)cc1`, for which the liver cell % of control in experiment [1] amounted to 98.9%. For the same molecule, the parasite % of control in experiment [1] is 96.9% (inactive). Also, the percent of negative control (+Dex) in experiment [2] was 94% (inactive). In addition, the z-score was 0.82 in experiment [2]; 0.39 (inactive) in experiment [3]; -0.745 (inactive) in experiment [4]; 0.24 (inactive) in experiment [7] (setting [8]); -0.0618 in experiment [7] (setting [9]). In experiment [5], the EGFP object count was 3. In addition, in experiment [5], the EGFP/DsRed ratio is 0.0815 (inactive). Besides, the fraction signal in experiment [6] was -0.009 (inactive).
The molecule `Nc1ncnc2occ(-c3ccc(NC(=O)Nc4cc(C(F)(F)F)cc(C(F)(F)F)c4)cc3)c12` had a liver cell % of control in experiment [1] of 58.8%. In addition, the parasite % of control in experiment [1] is 11.2% (inactive). Besides, in experiment [2], the percent of negative control (+Dex) is 77.5% (inactive). The z-score was -2.48 in experiment [2]; -0.205 (inactive) in experiment [3]; -1.51 (inactive) in experiment [4]; -0.873 (inactive) in experiment [7] (setting [8]); -0.237 in experiment [7] (setting [9]). Besides, in experiment [5], the EGFP object count amounted to 2. Also, the EGFP/DsRed ratio in experiment [5] is 0.014 (inactive). Moreover, in experiment [6], the fraction signal was -0.006 (inactive).
Turning to `CN1CCC(C(=O)Nc2n[nH]c3nc(-c4ccc(O)cc4)c(Br)cc23)CC1`, the liver cell % of control in experiment [1] is 51.2% and 53.8%. The parasite % of control in experiment [1] was 292% (inactive) and 294% (inactive). The percent of negative control (+Dex) in experiment [2] was 108% (inactive) and 100% (inactive). Also, the z-score in experiment [2] was -0.82 and -0.48; in experiment [3], 0.21 (inactive) and -0.175 (inactive); in experiment [4], -0.483 (inactive) and -0.641 (inactive); in experiment [7] (setting [8]) it was -0.719 (inactive) and 2.2 (active); in experiment [7] (setting [9]), -0.17 and -0.0758. In addition, the EGFP object count in experiment [5] is 2.5 and 3. The EGFP/DsRed ratio in experiment [5] is 0.0956 (inactive) and 0.0438 (inactive). For the same molecule, the fraction signal in experiment [6] is 0.0155 (inactive) and 0.0035 (inactive).
`N#Cc1c(NC(=O)CN2CCOCC2)sc2c1CCCC2` showed a liver cell % of control in experiment [1] of 105%. Moreover, the parasite % of control in experiment [1] is 134% (inactive). Moreover, the percent of negative control (+Dex) in experiment [2] is 98% (inactive). Besides, the z-score in experiment [2] is -0.1; in experiment [3], 0.4 (inactive); in experiment [4], 0.254 (inactive); in experiment [7] (setting [8]), -0.581 (inactive); in experiment [7] (setting [9]), -0.17. In addition, the EGFP object count in experiment [5] was 3.5. The EGFP/DsRed ratio in experiment [5] was 0.0894 (inactive). The fraction signal in experiment [6] was 0.0015 (inactive).
Take `CCN(CC)S(=O)(=O)c1ccc(OC)c(Nc2ncc(-c3ccccc3)o2)c1`: the liver cell % of control in experiment [1] was determined as 168%. Moreover, in experiment [1], the parasite % of control is 80% (inactive). The percent of negative control (+Dex) in experiment [2] is 91% (inactive). Also, the z-score in experiment [2] was 0.485; in experiment [3], -0.36 (inactive); in experiment [4] it was -0.177 (inactive); in experiment [7] (setting [8]), -0.446 (inactive); in experiment [7] (setting [9]) it was -0.197. In experiment [5], the EGFP object count was determined as 3. Also, in experiment [5], the EGFP/DsRed ratio was 0.245 (inactive). The fraction signal in experiment [6] was -0.012 (inactive).
